# PKA-R1A act – activators of PKA-R1A complex; P00514+P68181; PKA-R1A dissociation, Cy5-IP20 fluorescence polarization; scaled: DMSO 0%, 113 µM cGMP 100%; activation, % at 11.4 µM; hit rate 0.083% among 340,000;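 active = percent activation above the mean of all tested compounds plus 3 SD, cut at about 19% in these data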;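 also: higher means more PKAc released from R1A so a rise in polarization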
# PKA-R2B activ – activators of human PKA-R2B complex. PKA-R2B holoenzyme dissociation, Cy5-IP20 fluorescence polarization; R2B truncated from residue 108, S112A mutant; 0% DMSO only, 100% 113 µM cGMP. activation, % at 11.4 µM. hit rate 0.079% among 340,000. AID 504700;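 active = activation above a cutoff set at the mean over all compounds plus 3 SD, cut at about 18% in these data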;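 also: higher means more holoenzyme dissociation and a rise in polarization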
# Target sequence (P31323 whole entry, looked up, other chains not shown, the tested form may be a part): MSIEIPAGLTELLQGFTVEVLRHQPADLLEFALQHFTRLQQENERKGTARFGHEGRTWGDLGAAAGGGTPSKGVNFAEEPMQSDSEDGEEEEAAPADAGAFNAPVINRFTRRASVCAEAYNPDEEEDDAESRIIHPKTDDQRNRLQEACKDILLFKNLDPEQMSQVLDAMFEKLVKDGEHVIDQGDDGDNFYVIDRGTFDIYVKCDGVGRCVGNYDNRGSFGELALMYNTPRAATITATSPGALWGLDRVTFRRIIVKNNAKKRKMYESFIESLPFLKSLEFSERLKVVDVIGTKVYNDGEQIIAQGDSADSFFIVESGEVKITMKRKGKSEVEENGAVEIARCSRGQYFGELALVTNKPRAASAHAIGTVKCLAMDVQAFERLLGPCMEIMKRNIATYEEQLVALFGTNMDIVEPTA
# PG9 Ab binder – binds the HIV-1 gp120 antibody PG9; hit rate 0.43% among 360,000; inhibition, % at 6.7 µM; TR-FRET gp120-PG9 antibody binding; in the data active = inhibition above about 8.5%
# Rev-erbA mod – modulates human Rev-erb alpha binding to DNA; hit rate 0.79% among 370,000; activity, % at 10 µM; P20393; Rev-erbα–FITC-DNA binding, fluorescence polarization, 90 min;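 active = activity above about 14%, limit read from the data; passing the limit was not always enough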;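 also: 0% = DMSO wells with 35 nM protein and 100% = DMSO wells with 750 nM protein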
# NR1D1 mod conf – confirmation of modulators of human Rev-erb alpha DNA binding | shares compounds with Rev-erbA mod | Rev-erb alpha FITC-DNA binding, fluorescence polarization, 90 min | activation, % at 25 µM | hit rate 61% among 3,000;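 active = activation at or above a set limit, or at least 3 SD above the negative control mean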;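 also: 0% = 35 nM protein with DMSO and 100% = 750 nM protein high control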
# RORg counter – affects RORgamma DNA binding in a Rev-erb alpha counter-screen. shares compounds with Rev-erbA mod. purified RORgamma protein-FITC-DNA binding, fluorescence polarization. IC50, µM. hit rate 8% among 910. AID 1259320;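 active = Compounds whose fitted half-maximal concentration for disrupting protein-DNA binding is below 10 micromolar; the record names Rev-erb in its text, so the target is in doubt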
# * marks the source's active call; other numbers are inactive results; i = inactive; . = no result shown. A selection: hits, their analogues and other compounds. The true share with any hit is near 1.2%.
SMILES,PKA-R1A act,PKA-R2B activ,PG9 Ab binder,Rev-erbA mod,NR1D1 mod conf,others
CCCCCCCC(=O)CC[C@@H]1[C@@H](C/C=C\CCCC(=O)OC(C)C)[C@@H](O)C[C@H]1O,.,.,.,-5,.,
COc1ccc(Cn2ccc3ccc(-c4ccc5ccn(C(=O)C6CC6)c5c4)cc32)cc1,.,.,.,1,.,
CC(C)C(=O)OCCCN1C(=O)CCC12CCC(c1ccccc1)CC2 (stereo not given),.,.,.,8,.,
CCOC(=O)c1c(C)n(-c2ccc(C)cc2)c2c(C(C(C)=O)C(=O)O)c(Br)c(O)c(O)c12 (stereo not given),-14,-15,-2,8,.,
Cc1ccc(CNc2cc(-c3nn4c(C)nnc4s3)ccc2C)s1,0,-10,2,18,.,
Oc1ccccc1-c1nc(NCc2ccccc2)c2ccccc2n1,-10,-8,6,97*,77*,RORg counter=>40
CCN(C(=O)[C@@H](C)[C@@H](O)c1ccc2ccccc2c1)c1ccccc1,.,.,.,2,.,
COc1cc(/C=C/C(=O)Nc2ccccc2C(F)(F)F)cc(OC)c1OC,.,.,1,2,.,
CC(COc1cccc(Br)c1)CN1CCC(C(O)(c2ccccc2)c2ccccc2)CC1 (stereo not given),.,.,.,-4,.,
COCCCNC(=O)CSc1nnc(-c2cccnc2)n1C1CCCCC1,.,.,.,-3,.,
COc1cccc2nc3c(C(=O)NCCN(C)C)cccc3cc12,-5,-2,-14,13,.,
CCc1nnc2sc(-c3ccc(NC(=O)CSc4ccc(Cl)cc4)cc3)nn12,-12,-4,0,32*,21*,
CCOC(=O)c1nn(-c2ccc(F)cc2)c(=O)cc1OCC(=O)Nc1ccc(F)c(F)c1,-6,-13,-1,170*,129*,RORg counter=i
Cc1ccccc1CN1CCCCC(NC(=O)c2ccc(F)cc2F)C1=O (stereo not given),.,.,.,-7,.,
CCCCc1nnc(NC(=O)c2ccc(OCc3c(C)noc3C)cc2)s1,-4,-4,1,2,.,
Cn1c(SCC(=O)NCCc2ccccc2)ncc(C(=O)Nc2ccccc2)c1=O,-9,-11,5,30*,20*,
CCOC(=O)c1ccc(NC(=O)COc2cc(=O)n(CC)c3ccccc23)cc1,6,5,1,28*,27*,
CC(=O)c1cc(NC(=O)c2ccc(C)cc2)c(=O)oc1/C=C/N(C)C,5,-11,-18,31*,4,
COc1ccc(C2=NN(C(=O)CSc3nc(=O)n4cccc(C)c4n3)C(c3ccc(C)cc3)C2)cc1 (stereo not given),-8,-5,0,39*,9,
CCCCCCSc1ccc(-c2nc3ccc(Cl)cn3c2NC2CCCCC2)cc1,-6,5,1,23*,22*,
Cc1c(C)c2c(c(C)c1OC(=O)CCC(=O)O)CC[C@@](C)(CCC[C@H](C)CCC[C@H](C)CCCC(C)C)O2,.,.,.,-3,.,
CCC(=O)N(Cc1ccccc1)c1ccccc1C(=O)Nc1cc(OC)ccc1OC,.,.,.,-2,.,
O=C(CSc1nc(C2CC2)nc2ccccc12)Nc1ccccc1Cl,12,5,0,21*,12,
CCN(CC)c1ccc(/C=C2\C(=N)N3N=C(CC(=O)N4CCOCC4)SC3=NC2=O)cc1,-10,-4,-3,37*,22*,
Cc1ccc2[nH]c(=O)c(N3CCOCC3)c(-c3ccccc3)c2c1,-10,5,0,28*,0,
SMILES,PKA-R1A act,PKA-R2B activ,PG9 Ab binder,Rev-erbA mod,NR1D1 mod conf,others
Cc1cccc(CC(C)NC(=O)c2cc(COc3ccc(C)c(C)c3)on2)n1 (stereo not given),5,-7,-2,-1,.,
COc1ccc(C2=NN(C(=O)CSc3ncccn3)C(c3cccc(OC)c3OC)C2)cc1 (stereo not given),10,0,-4,39*,33*,RORg counter=>40
CCc1cc2cccc(C)c2nc1SCC(=O)NC1CCCC1,5,-6,3,21*,11,
CCC(=O)Nc1ccc(NC(=O)c2ccc3c(c2)OCO3)cc1,-8,-13,2,-2,.,
CC[C@H](CCCc1ccccc1OC)CCS(=O)(=O)N(C)C,.,.,.,8,.,
COC(=O)[C@]12C[C@H](CC(=O)N3CCCC3)C(=O)N(Cc3ccc(Cl)cc3Cl)C1=C[C@H](C1CCCC1)O[C@@H]2C,.,.,.,0,.,
C[C@]12CCC3c4ccc(O)cc4CCC3C1CC[C@@H]2O (stereo not given in full),.,.,.,-1,.,
C[C@H]1CC2C([C@@H](O)C[C@@]3(C)C2CC[C@]3(O)C(=O)COC(=O)CCC(=O)O)[C@@]2(C)C=CC(=O)C=C12 (stereo not given in full),.,.,.,-1,.,
CC(=O)c1cnc2cc(-c3cccc(Br)c3)nn2c1C,-2,6,-1,24*,6,
C=CCNC(=S)N(C)[C@H]1C[C@H]2c3[nH]c4cccc(-c5cccc(F)c5)c4c3CCN2C(=O)[C@H]1[C@H](C)O,.,.,.,-2,.,
Cc1cc(NC(=O)c2cccs2)cc(-c2nc3ncccc3o2)c1O,3,-1,1,71*,67*,RORg counter=>40
CSc1nc(N)nc(SCC(=O)C23CC4CC(CC(C4)C2)C3)c1C#N,-1,-4,0,7,.,
COc1ccc2cc(/C=N/NC(=O)c3c(Cl)cnn3C)c(Cl)nc2c1,1,1,-4,24*,11,
CCc1nc(SCC(=O)Nc2cc(C)ccc2OC)c2c(C)c(C)sc2n1,-7,-7,-1,18*,8,
N#Cc1ccc2c(c1)NC(=O)C1CCCN21 (stereo not given),2,3,0,-2,.,
Cc1ccc(OCCn2c(CCNC(=O)C3CCCCCC3)nc3ccccc32)cc1,.,.,.,-4,.,
N#C/C(=C\c1ccc(N2CCOCC2)o1)C(=O)Nc1ccc(O)cc1,.,.,-26,44*,27*,
O=C(c1ccccc1F)N(Cc1ccc2c(c1)OCO2)Cc1cc2cc3c(cc2n2nnnc12)OCO3,9,-2,-1,34*,16,
Cc1ccccc1Cn1cc(NC(=O)c2cc(-c3cccs3)on2)cn1,0,9,5,20*,5,
COC(=O)c1c[nH]n2c(=O)c(C(C)C)c(C)nc12,-2,-12,-1,-4,.,
CCC(C)N(c1nc(C)nc2c1nnn2Cc1ccccc1)C(C)CC (stereo not given),.,.,.,3,.,
COc1ccc(-c2cc(-c3ccc(C)cc3)nc(SCc3nnc(-c4ccccc4)o3)c2C#N)cc1OC,-8,8,-2,80*,37*,RORg counter=>40
COCCCN1C(=O)[C@H](CC(=O)NCC23CC4CC(CC(C4)C2)C3)[C@]2(C(=O)OC)CCCCC=C12,.,.,.,4,.,
CCCCCCc1nc2c(=O)[nH]c3ccccc3c2o1,-2,3,2,52*,11,
COc1ccc(C(=O)Nc2cc(C(C)=O)c(/C=C/N(C)C)oc2=O)cc1,-3,-2,-19,20,.,
Cc1ccc(-n2c(SCC(=O)Nc3cccc(S(=O)(=O)NC4=NCCCCC4)c3)nc3ccccc3c2=O)cc1,-4,11,-3,80*,42*,RORg counter=>40
COc1ccc(-c2ccc(-c3noc(-c4ccccc4)n3)c(OC)n2)cc1,4,5,-2,22*,18*,
CCc1cc2c(C)ccc(C)c2nc1SCC(=O)Nc1c[nH]c(=O)[nH]c1=O,14,5,6,53*,44*,RORg counter=>40
O=C1N/C(=C\c2ccc(N3CCOCC3)c(F)c2)C(=O)N1Cc1ccccc1,-4,5,0,28*,-2,
Cc1sc2nc(COC(=O)CNC(=O)c3ccccc3Cl)[nH]c(=O)c2c1C,.,.,.,1,.,
